# Bioassay records from PubChem.
# KB-V1 MDR tox = KB-V1 MDR subline cytotoxicity; Potency, µM (highest dose often 46.1 µM), hits mostly cytotoxic; 400,000 compounds, 3.4% hits; KB-V1 MDR cells viability, CellTiter-Glo, 72 h; AID 1347076; also: nearly all actives have a fitted effect of over 60% in size
#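 Readout: CellTiter-Glo luminescence, 10 min after addition. Cells: KB-V1 MDR subline, 72 h at 37 degrees C with compound. Analysis: corrected, normalized data fitted to concentration-effect curves.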
# MCF10A rerep = inducers of DNA re-replication in MCF 10A breast cells | MCF 10A DNA re-replication, Hoechst nuclear intensity, 48 h | Potency, µM (top dose mostly 46.1 µM), hits mostly activators | 350,000 compounds, 2.9% hits | AID 624296; also: nearly all actives have a fitted effect of over 50% in size
# KB-3-1 tox = KB-3-1 parental cell cytotoxicity. KB-3-1 viability, CellTiter-Glo ATP luminescence, 72 h. Potency, µM (titrated, usually from 46.1 µM), usual class: cytotoxic. 400,000 compounds, 1.4% hits. AID 1347075; also: nearly all actives have a fitted effect of over 60% in size
#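 Cytotoxicity in the drug-sensitive parental line KB-3-1 was scored as loss of CellTiter-Glo luminescence following 72 h incubation with compound. Values come from curve fitting of normalized concentration-response data.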
# ALOX12 inh = inhibitors of human 12S-lipoxygenase ALOX12; purified 12hLO, xylenol orange hydroperoxide absorbance; Potency, µM (doses to about 108 µM), most hits filed as inhibitors; 580,000 compounds, 1.1% hits; AID 1671190
# Target sequence (P18054 whole entry, looked up): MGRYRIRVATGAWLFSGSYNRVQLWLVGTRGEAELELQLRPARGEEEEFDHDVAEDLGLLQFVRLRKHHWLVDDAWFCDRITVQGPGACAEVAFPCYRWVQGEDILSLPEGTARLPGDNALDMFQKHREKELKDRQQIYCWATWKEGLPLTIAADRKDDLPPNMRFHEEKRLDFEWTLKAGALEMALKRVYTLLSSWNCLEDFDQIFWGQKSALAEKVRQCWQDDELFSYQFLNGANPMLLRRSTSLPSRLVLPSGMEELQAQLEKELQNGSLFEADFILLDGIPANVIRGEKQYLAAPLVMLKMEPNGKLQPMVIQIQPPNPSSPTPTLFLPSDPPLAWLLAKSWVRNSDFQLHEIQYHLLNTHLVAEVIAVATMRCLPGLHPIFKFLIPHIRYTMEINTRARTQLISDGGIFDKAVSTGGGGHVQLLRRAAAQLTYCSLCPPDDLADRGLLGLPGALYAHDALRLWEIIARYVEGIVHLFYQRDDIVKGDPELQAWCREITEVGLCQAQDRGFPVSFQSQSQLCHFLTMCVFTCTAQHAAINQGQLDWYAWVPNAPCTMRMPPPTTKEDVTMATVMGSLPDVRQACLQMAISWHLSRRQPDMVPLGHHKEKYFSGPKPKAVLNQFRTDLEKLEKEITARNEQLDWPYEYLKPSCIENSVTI
#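 Hydroperoxide product was detected by ferrous iron/xylenol orange as the 573 to 405 nm absorbance ratio. Arachidonic acid at 40 uM (final) was turned over for 30 min at room temperature by 150 nM human 12hLO, pH 7.0 Hepes buffer, after 15 min compound preincubation.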
# PINK1 expr mod = modulators of PINK1 expression | PINK1 immunofluorescence, high-content cytometry, 24 h | Potency, µM (titrated, usually from 76.6 µM), hits mostly activators | 410,000 compounds, 0.2% hits | AID 624263; active = well fitted activation curve with a large enough effect; inconclusive = small, poorly fitted or top-dose-only effect; cell line not stated here; also: nearly all actives have a fitted effect of over 65% in size
#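 PINK1 protein level read as immunofluorescence by microplate cytometer in a fixed, stained stable cell line after 24 h exposure to five compound concentrations, with CCCP as control.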
# SW480 rerep = induces DNA re-replication in SW480 colon adenocarcinoma cells; SW480 DNA re-replication, Hoechst DNA content imaging, 48 h; AID 624297; 340,000 compounds, 1.8% hits; Potency, µM (highest dose often 46.1 µM), most hits filed as activators; also: nearly all actives have a fitted effect of over 55% in size
#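 Hoechst fluorescence of nuclei (405 nm excitation, 500-530 nm emission) measured by plate-scanning imager after 48 hr compound exposure at 37 C; re-replication scored as increased number of nuclei with elevated intensity.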
# Hits are given with their value; . = inactive; ? = inconclusive; / = no result shown; [ ] = dose if it differs, or a comment. The list is not random: actives were taken first. Their share in the collection is about 5.8%. Unless noted, calls follow the shape of the dose curve; as a rule, active = well fitted curve in the direction sought with a large enough effect; inconclusive = small, poorly fitted or top-dose-only effect, or another doubt; inactive = no such curve, though single readings can be large; an effect the other way counts as inactive or inconclusive.
SMILES,KB-V1 MDR tox,MCF10A rerep,KB-3-1 tox,ALOX12 inh,PINK1 expr mod,SW480 rerep
O=C(NCc1ccco1)C1CN(S(=O)(=O)c2ccccc2)CC12CCCCC2 (configuration not stated),/,/,/,.,/,/
CC(Nc1nc(-c2ccc(F)cc2)cs1)c1nc2cc(Cl)c(N3CCCCC3)cc2n1CCCO (configuration not stated),?,20.6µM,?,.,.,?
COc1ccccc1C1C=C(c2ccc(C)cc2)Nc2nnnn21 (configuration not stated),.,.,.,.,.,.
O=C(CSCc1coc(-c2ccc(Cl)cc2)n1)NCCc1ccccc1,/,/,/,.,/,/
Cc1cc(CN2CCCC(CNC(=O)c3ccc(F)cc3)C2)cc(C)c1O (configuration not stated),.,23µM,.,.,.,?
CSc1ccc(-c2nc(CN(C)Cc3cnccn3)c(C)o2)cc1,/,/,/,.,/,/
Cc1ccc(S(=O)(=O)c2c(N)n(CCCN(C)C)c3nc4ccccc4nc23)cc1,.,20.6µM,.,?,.,23.1µM
CN(C)S(=O)(=O)c1ccc(C(=O)Nc2nc(-c3cc4ccccc4o3)cs2)cc1,.,4.6µM,.,.,.,.
COc1cc(/C=C2/C(=O)NN(c3ccc(Cl)c(Cl)c3)C2=O)cc([N+](=O)[O-])c1O,.,.,.,35.5µM,.,.
CCC(=O)N/C(N)=N/c1nc(C)c2cc(OC)ccc2n1,.,.,?,?,3.55µM,?
O=C(CN1CCN(CCC(=O)Nc2ccccc2F)CC1)Nc1ccc(Cl)cc1,4.6µM,.,.,.,.,.
CCCCCCSc1nc2c(c(=O)[nH]c(=O)n2C)n1CC(O)COc1ccc(Cl)cc1 (configuration not stated),/,/,/,.,/,/
CCOC(=O)CC(N)c1cc(OC)cc(OC)c1 (configuration not stated),/,/,/,.,/,/
Cc1nc2ccc(NC(=O)c3ccc(Cl)c(NC(=O)c4cccs4)c3)cc2s1,23µM,.,.,.,.,.
C/C(=N\NC(=O)C1CC1)c1ccc2ccccc2c1,/,/,/,.,/,/
COc1ccc(-c2nnc(SCc3nnc(-c4cccs4)o3)n2CC2CCCO2)cc1 (configuration not stated),4.6µM,.,.,.,.,.
Cc1cnc(C(=O)N2CCCCCCNC(=O)[C@@H]3C[C@@H](c4nc(-c5cccnc5)no4)C[C@@H]32)cn1,/,/,/,.,/,/
O=C1NCCCCCCN(Cc2ccncc2)[C@@H]2CN(Cc3ccncc3)CC[C@@H]12,/,/,/,.,/,/
COc1ccc(C2CC(c3ccccc3)=NN2C(=O)CN2CCN(Cc3ccccc3)CC2)cc1 (configuration not stated),23µM,.[9.22 µM],?,.,.,.
O=C(NC1CCOC2(CCOCC2)C1)c1cnc2c(O)cccn2c1=O (configuration not stated),/,/,/,.,/,/
O=C(NCc1ccccn1)c1cn(-c2ccccc2)nc1-c1ccc(Cl)cc1,3.7µM,?,.,.,.,.
CN1CCCCC12Cc1ccccc1CN([S+](=O)([O-])c1ccccc1)C2 (configuration not stated),/,/,/,.[6.33 µM],/,/
COc1ccc(C(=O)/C=C/C(=O)N(Cc2ccccc2OC)C(C(=O)NC2CCCCC2)c2ccncc2)c(O)c1 (configuration not stated),?,?,?,.,.,.
Cc1cccc2sc(NC(=O)CCNS(=O)(=O)c3cccc4nonc34)nc12,23µM,.,?,.,.,.
CC(C)n1ncc2cc(NC(=O)C3CCN(S(=O)(=O)c4ccccc4)CC3)cnc21,/,/,/,.,/,/
SMILES,KB-V1 MDR tox,MCF10A rerep,KB-3-1 tox,ALOX12 inh,PINK1 expr mod,SW480 rerep
COc1cc2ccc(NC(C)=O)cc2cc1OC,.,/,.,.,.,/
O=C1NC(=Nc2ccccc2)S/C1=C\c1cccn1-c1ccccc1,4.61µM,6.51µM,5.17µM,?,.,6.51µM
COc1ccc(NC(=O)NCc2nc(-c3cccc(Cl)c3)oc2C)cc1,/,/,/,.,/,/
N#Cc1ccc(CSc2nccc(C(F)(F)F)n2)cc1,/,/,/,.,/,/
COc1cc(OC)c(CN2CCC(Cc3ccccc3)CC2)cc1Br,.,12µM,?,1µM,?,.
Nc1nonc1-n1nnc(C(=O)N/N=C/c2ccccc2)c1CSc1ccccc1,.,?,.,?,.,?
CCOC(=O)c1cc2c(=O)n3ccccc3nc2n(CCCOC)c1=NC(C)=O,.,?,.,.,.,?
COc1ccc(CN(C)C2CCc3nn(C)c(=O)n3CC2)cc1Cn1cccn1 (configuration not stated),/,/,/,.,/,/
COc1ccc(N/N=C(/N=Nc2nc(C)cc(=O)[nH]2)c2ccccc2)cc1,?,?,6.51µM,.,.,?
C=C(C(=O)c1ccccc1)C(c1ccccc1)C(C)C(=O)c1ccccc1 (configuration not stated),?,?,?,.,.,?
COc1ccc(F)cc1C(=O)C1CCCN(Cc2cccn2-c2ccccn2)C1 (configuration not stated),.,?,.,.,.,?
O=C(c1cc(C2CC2)[nH]n1)N1CCC2(CC1)NC(=O)N(c1cccc(F)c1)N2,/,/,/,11.2µM,/,/
CC(=O)C1=C(O)CC(c2ccccc2)CC1=NCCc1ccccc1 (configuration not stated),?,.,.,.,.,.
F[C@@H]1CN(Cc2cccnc2)C[C@@H]1OCc1nc2ccc(C(F)(F)F)cc2[nH]1,/,/,/,.,/,/
CC1=CN2C(=N)/C(=C/c3ccco3)C(=O)N=C2S1,.,.,.,.,.,.
COc1ccc(CCn2c(Br)nc3c2c(=O)n(C)c(=O)n3C)cc1,/,/,/,.,/,/
CC(C)(C)n1nnnc1C(c1ccc(F)cc1)N(Cc1ccc(F)cc1)Cc1ccco1 (configuration not stated),?,?,?,.,.,.
Cc1cs/c(=N\N=C\c2ccccc2)n1Cc1ccco1,16µM,?,?,.,.,.
CCOc1cc(C2/C(=C(/O)c3ccc(OC(C)C)cc3)C(=O)C(=O)N2CCCOC)ccc1O (configuration not stated),.,.,.,20µM,.,.
CCc1nnc(NC(=O)C2CCN(c3ncnc4sc(C)c(C)c34)CC2)s1,?,.,.,.,.,.
CSc1nc(-c2ccc(Cl)cc2)c(C#N)c(=O)n1C,.,.,.,.,.,.
CCn1c(=O)c(C(=O)Nc2ncccc2C)c(O)c2ccccc21,4.6µM,.,?,.,.,.
CN(Cc1ccccc1)C(=O)CSc1nc2c(c(C(F)(F)F)n1)CCc1ccccc1-2,?,.,18.4µM,?,.,.
O=c1c2ccccc2oc2cc(NCCCN3CCOCC3)ccc12,.,16.4µM,.,.,.,?
O=C(CNC(=O)c1ccccc1Cl)N/N=C/c1ccc([N+](=O)[O-])s1,?,.,2.59µM,.,?,?
N#Cc1ccccc1NC(=O)c1ccc2c(Cl)c3c(nc2c1)CCCC3,8.2µM,.,.,.,.,.
CCOC(=O)C(C)Oc1cccc2c(=O)n(CC(=O)NCc3ccco3)ccc12 (configuration not stated),.,?,0.73µM,/,.,1.3µM
COc1cc2c(cc1OC)CN(C(=O)c1ccc3nc[nH]c3c1)CC2,.,8.2µM,?,.,.,5.8µM
O=C(N/N=C/c1cc([N+](=O)[O-])cc([N+](=O)[O-])c1O)/C(=C\c1cccs1)NC(=O)c1ccccc1,.,.,.,15.8µM,.,.
Clc1ccc(-c2noc(CSc3nnc(-c4ccncc4)n3-c3ccccc3)n2)cc1,2.59µM,?,.,.,.,?
